Measurements reported in PubChem BioAssay (NCATS).
Inconclusive results are not listed. Calls of active or inactive are those of the source. Calls follow the shape of the dose curve; as a rule, active = well fitted curve in the direction sought with a large enough effect; inconclusive = small, poorly fitted or top-dose-only effect, or another doubt; inactive = no such curve, though single readings can be large; an effect the other way counts as inactive or inconclusive.

Assays:
[1] = NS1 protein of Zika virus - qHTS assay to identify small molecule inhibitors in human HEK 293 cells (AID 1347053); settings: HEK293 ZIKV MR766 infection, NS1 TR-FRET, 24 h; series mostly up to 46.1 µM; also: nearly all actives have a fitted effect of over 55% in size
In short: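 Read-out is a two-antibody TR-FRET for ZIKV NS1, normalized between uninfected cells and infected cells. Compound added 1 h before MR766 infection at MOI 0.5; human HEK 293 cells incubated 24 h, 37 C.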

[2] = qHTS of pediatric cancer cell lines to identify multiple opportunities for drug repurposing: Primary screen for TC32 cells (AID 1347089); settings: TC32 Ewing sarcoma viability, CellTiter-Glo luminescence, 48 h; series mostly up to 45.8 µM; also: nearly all actives have a fitted effect of over 60% in size
In short: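 Measured quantity: luminescence from CellTiter-Glo, reflecting metabolically active TC32 cells following 48 h of compound. Curves came straight from multi-point titrations, with 8 or 11 points in primary and 11 in confirmatory screening.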

[3] = qHTS of pediatric cancer cell lines to identify multiple opportunities for drug repurposing: Primary screen for DAOY cells (AID 1347090); settings: DAOY medulloblastoma viability, CellTiter-Glo luminescence, 48 h; series mostly up to 46 µM; also: nearly all actives have a fitted effect of over 55% in size
In short: (§1)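 Viability measured as metabolically active cells via CellTiter-Glo luminescence following 48 hours of compound exposure, 11-point dilutions in confirmatory testing. 500-1,000 cells/well plated 5 hours before dosing; controls were DMSO and 2.3 µM bortezomib.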

[4] = qHTS of pediatric cancer cell lines to identify multiple opportunities for drug repurposing: Primary screen for SJ-GBM2 cells (AID 1347091); settings: SJ-GBM2 viability, CellTiter-Glo luminescence, 48 h; series mostly up to 46 µM
In short: as §1

[5] = qHTS of pediatric cancer cell lines to identify multiple opportunities for drug repurposing: Primary screen for A673 cells (AID 1347092); settings: A673 Ewing sarcoma viability, CellTiter-Glo ATP luminescence, 48 h; series mostly up to 46 µM; also: nearly all actives have a fitted effect of over 45% in size
In short: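 Cells are plated, rested 5 h, dosed by pintool, incubated 48 h, then lysed with CellTiter-Glo and read by luminescence. DMSO is the neutral control; bortezomib at 2.3 uM final is the positive control.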

[6] = qHTS of pediatric cancer cell lines to identify multiple opportunities for drug repurposing: Primary screen for SK-N-MC cells (AID 1347093); settings: SK-N-MC viability, CellTiter-Glo luminescence, 48 h; series mostly up to 46 µM
In short: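 Metabolically active cells were quantified by ATP-dependent luminescence (CellTiter-Glo, 15 min at room temperature) following 48 h treatment. Cells had been plated at 500-1,000 per well and settled for 5 h beforehand.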

[7] = qHTS of pediatric cancer cell lines to identify multiple opportunities for drug repurposing: Primary screen for BT-37 cells (AID 1347094); settings: BT-37 viability, CellTiter-Glo luminescence, 48 h; series mostly up to 57.3 µM
In short: (§2)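 CRCs from 8- or 11-point titrations (lowest final 0.59 nM NPC, 0.78 nM MIPE). Cell viability: CellTiter-Glo after 48 h incubation, 15 min room-temperature development, luminescence imaging.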

[8] = qHTS of pediatric cancer cell lines to identify multiple opportunities for drug repurposing: Primary screen for NB-EBc1 cells (AID 1347095); settings: NB-EBc1 neuroblastoma viability, CellTiter-Glo luminescence, 48 h; series mostly up to 46 µM
In short: as §2

[9] = qHTS of pediatric cancer cell lines to identify multiple opportunities for drug repurposing: Primary screen for U-2 OS cells (AID 1347096); settings: U-2 OS viability, CellTiter-Glo luminescence, 48 h; series mostly up to 46 µM; also: nearly all actives have a fitted effect of over 50% in size
In short: (§3)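 Viability after 48 h compound treatment at 37C, 500-1,000 cells/well, read as ATP luminescence with CellTiter-Glo. Primary screens used 11-point (MIPE, 0.78 nM-46 µM) or 8-point (NPC, 0.59 nM-46 µM) final concentrations; follow-up screens used 11-point dilutions.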

[10] = qHTS of pediatric cancer cell lines to identify multiple opportunities for drug repurposing: Primary screen for Saos-2 cells (AID 1347097); settings: Saos-2 viability, CellTiter-Glo ATP luminescence, 48 h; series mostly up to 46 µM; also: nearly all actives have a fitted effect of over 40% in size
In short: as §2

[11] = qHTS of pediatric cancer cell lines to identify multiple opportunities for drug repurposing: Primary screen for SK-N-SH cells (AID 1347098); settings: SK-N-SH viability, CellTiter-Glo luminescence, 48 h; series mostly up to 57 µM;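 also: DMSO served as neutral control and bortezomib at 2.3 µM as positive control; nearly all actives have a fitted effect of over 65% in size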
In short: (§4)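 Cells (500-1,000/well) rested 5 h, then received compounds for 48 h; metabolically active cells were measured by CellTiter-Glo luminescence. Final concentrations spanned up to 46 µM (MIPE, 11-point) or 0.59 nM-46 µM (NPC, 8-point) in primary screens, 11-point in follow-ups.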

[12] = qHTS of pediatric cancer cell lines to identify multiple opportunities for drug repurposing: Primary screen for NB1643 cells (AID 1347099); settings: NB1643 neuroblastoma viability, CellTiter-Glo luminescence, 48 h; series mostly up to 46 µM; also: nearly all actives have a fitted effect of over 50% in size
In short: as §2

[13] = qHTS of pediatric cancer cell lines to identify multiple opportunities for drug repurposing: Primary screen for LAN-5 cells (AID 1347100); settings: LAN-5 neuroblastoma viability, CellTiter-Glo luminescence, 48 h; series mostly up to 46 µM
In short: as §3

[14] = qHTS of pediatric cancer cell lines to identify multiple opportunities for drug repurposing: Primary screen for BT-12 cells (AID 1347101); settings: BT-12 viability, CellTiter-Glo luminescence, 48 h; series mostly up to 57.3 µM; also: nearly all actives have a fitted effect of over 25% in size
In short: as §4

[15] = qHTS of pediatric cancer cell lines to identify multiple opportunities for drug repurposing: Primary screen for Rh18 cells (AID 1347102); settings: Rh18 rhabdomyosarcoma viability, CellTiter-Glo luminescence, 48 h; series mostly up to 46 µM; also: nearly all actives have a fitted effect of over 65% in size
In short: as §3

[16] = qHTS of pediatric cancer cell lines to identify multiple opportunities for drug repurposing: Primary screen for OHS-50 cells (AID 1347103); settings: OHS-50 osteosarcoma viability, CellTiter-Glo luminescence, 48 h; series mostly up to 57.3 µM; also: nearly all actives have a fitted effect of over 40% in size
In short: as §4

Measured: Potency

CCCCOC(=O)CC(CC(=O)OCCCC)(OC(C)=O)C(=O)OCCCC
not listed: [16]
inactive: all other assays above

CC(C)CCCC(C)N (centres undefined)
inactive: all assays above

CC(=O)Nc1ccc(OC(=O)c2ccccc2OC(C)=O)cc1
inactive: all assays above

CC(=O)NO
inactive: all assays above

CC(=O)OCC(=O)[C@H]1CC[C@H]2[C@@H]3CCC4=CC(=O)CC[C@]4(C)[C@H]3CC[C@]12C
not listed: [16]
inactive: all other assays above

Cc1ncc(CO)c(C=O)c1O
inactive: all assays above

COc1cc(C(=O)N2CCCCCCC2)cc(OC)c1OC
not listed: [16]
inactive: all other assays above

O=C1C(CCS(=O)c2ccccc2)C(=O)N(c2ccccc2)N1c1ccccc1 (centres undefined)
inactive: all assays above

COC(=O)C(c1ccccc1Cl)N1CCc2sccc2C1 (centres undefined)
not listed: [16]
inactive: all other assays above

CC(=O)O[C@H]1C[C@@H]2CC[C@@H]3[C@H](CC[C@@]4(C)[C@H]3C[C@H]([N+]3(C)CCCCC3)[C@@H]4OC(C)=O)[C@@]2(C)C[C@@H]1N1CCCCC1
inactive: all assays above

Clc1cccc(C(c2ccc3nc[nH]c3c2)n2ccnc2)c1 (centres undefined)
inactive: all assays above

CC(C(=O)O)c1cccc(Oc2ccccc2)c1 (centres undefined)
inactive: all assays above

COc1cc(O)c(C(=O)c2ccccc2)cc1S(=O)(=O)O
not listed: [16]
inactive: all other assays above

Cc1cc(-c2ccccc2)nnc1NCCN1CCOCC1
not listed: [16]
inactive: all other assays above

NS(=O)(=O)Cc1noc2ccccc12
not listed: [16]
inactive: all other assays above

O=C1C(O)=C(O)C(=O)C(O)=C1O
inactive: all assays above
